# Experimental data published in PubChem BioAssay (NCI).
# Several values for one entry are separate records, joined by “and”; a condition that tells them apart may be missing. Identical values can stand only once. Compounds without any hit were thinned out: in the full panel of roughly 83,000, 20% have a hit.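 For each line, cells grew in 96-well plates with the test compound present at a single concentration for 48 hours.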 Activity calls are given as the source filed them. Rule for the calls: active = growth percent below 10; inactive = the rest.
# Test system: UACC-62 melanoma
# Experiment: NCI-60 one-dose screen, 48 h (100 = growth as untreated, 0 = no growth, -100 = all killed)
# Conditions: 10 µM unless noted
row,Structure (SMILES),growth
1,Cn1c(COC(=O)NC2CCCCC2)c(COC(=O)NC2CCCCC2)c2ccc3cc(Cl)c(Cl)cc3c21,-50.6% [100 µM] (active)
2,C=C1C(=O)C2=CC1CCC(=O)C1(C)CCC(OC(C)=O)C(C)(C)C1CC2O (stereo not drawn),-95.4% [100 µM] (active) and -100% [100 µM] (active)
3,CC1=C(Cl)C[C@@H](/C(C)=C\Cl)O[C@@]1(O)C(Br)Br,70.8% [100 µM] (inactive) and -44.8% [100 µM] (active)
4,CC1(C)CCC2(C(=O)O)C(O)CC3(C)C(=CCC4C5(C)CCC(OC6OCC(O)C(O)C6OC6OCC(O)C(O)C6OC6OCC(O)C(OC7OC(CO)C(O)C(O)C7O)C6O)C(C)(C)C5CCC43C)C2C1 (stereo not drawn),97.8% [100 µM] (inactive) and 5.39% [100 µM] (active)
5,COc1ccc2c(c1)C(N)=C(c1ccccc1)C2=O,80.5% [100 µM] (inactive) and 28.2% [100 µM] (inactive)
6,O=C(O)CCCOc1cc(-c2ccccc2F)nc2cc3c(cc12)OCO3,11.6% [100 µM] (inactive) and -54.7% [100 µM] (active)
7,CC1=C(C2=C(C)C(=O)C(=O)c3cc(C)ccc32)c2ccc(C)cc2C(=O)C1=O,-92.5% [100 µM] (active) and -100% [100 µM] (active)
8,COC(=O)[C@]1(C)CCC[C@@]2(C)[C@@H]3C[C@@H]4[C@H]5C[C@@]3(CC[C@@H]21)C[C@@]45C,-98.2% [100 µM] (active) and -85.1% [100 µM] (active)
9,C=c1c2ccccc2oc2nc3[nH]c(N)c(C#N)c(N)c3c(=N)c12,44.5% [100 µM] (inactive) and 0.738% [100 µM] (active)
10,S=C1NC2=C(COc3ccccc32)C(c2ccc(Cl)cc2)N1 (stereo not drawn),-56.9% [100 µM] (active) and -100% [100 µM] (active)
11,Cc1ccc(NC(=S)C#N)cc1Cl,-35.5% [100 µM] (active) and -95.7% [100 µM] (active)
12,CCOc1cc2c(cc1O)/C(=N\OC)C[C@@H]1[C@@H]2CC[C@]2(C)[C@@H](O)CC[C@@H]12,-31.9% [100 µM] (active) and -75.8% [100 µM] (active)
13,C=CCO/N=C/c1cc(NC(=S)c2ccoc2C)ccc1Cl,-98.8% [100 µM] (active) and -100% [100 µM] (active)
14,CCOC(=O)C1C(C(C)C)C2(C#N)C(=N)OC1(C)C2(C#N)C#N (stereo not drawn),-51.6% [100 µM] (active) and -86.9% [100 µM] (active)
15,O=Cc1ccc(-c2ccc(-c3ccc(CO)s3)o2)s1,-65% [100 µM] (active) and -100% [100 µM] (active)
16,C[C@@H]1CCC([C@@H](C)[C@H]2CC[C@H]3[C@@H]4CC[C@H]5C[C@@H](O)CC[C@]5(C)[C@H]4CC[C@]23C)=NC1,-45.8% [100 µM] (active) and -54.1% [100 µM] (active)
17,Cc1c2c(c(C)c3c[n+](C)ccc13)Oc1ccccc1O2,-77.7% [100 µM] (active) and -100% [100 µM] (active)
18,CC1=CC[C@@H]2[C@@H](CC[C@@]2(C)O)C(C)(C)[C@H]1CC[C@@H]1[C@@]2(C)CC[C@@H](O)C(C)(C)O[C@@H]2CC[C@]1(C)O,-81.4% [100 µM] (active) and -96.9% [100 µM] (active)
19,C=C1C(=O)OC2CC3(C)CCCC(C)C3=CC12 (stereo not drawn),-100% [100 µM] (active) and -93.9% [100 µM] (active)
20,CCOC(=O)COc1cc(-c2ccccc2F)nc2cc3c(cc12)OCO3,69.3% [100 µM] (inactive) and 35.8% [100 µM] (inactive)
21,CC(C)(C)N/N=C(/Cc1nc2c3c(ccc2[nH]c1=O)C(=O)c1ccccc1C3=O)C(=O)NC1=C(Cl)C(=O)c2ccccc2C1=O,22.1% [100 µM] (inactive) and 1.57% [100 µM] (active)
22,Fc1cccc(F)c1C1SCc2nc3cc4ccccc4cc3n21 (stereo not drawn),21.7% [100 µM] (inactive) and 19.9% [100 µM] (inactive)
23,Cc1cc(O)c2c(c1)C(=O)C(c1c(C)cc3c(c1O)C(=O)C1OC1C3=O)=CC2=O (stereo not drawn),-91.9% [100 µM] (active) and -93.6% [100 µM] (active)
